# Where “and” joins values, the source holds several entries; their conditions need not be identical. Equal values may be shown once. Compounds without any hit were thinned out: in the full panel of roughly 83,000, 20% have a hit.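 Assay: single dose, 48 h. Readout: percent growth (0 = no net growth; negative = cell death). Active: <10.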 Calls of active or inactive are those of the source.
# Columns and labels:
# Experiment in all cases: NCI-60 one-dose screen, 48 h (100 = growth as untreated, 0 = no growth, -100 = all killed)
# Conditions in all cases: 10 µM unless noted
# SK-MEL-2 melanoma = system: SK-MEL-2 melanoma
# EKVX NSCLC = system: EKVX NSCLC
# SN12C renal = system: SN12C renal
# UO-31 renal = system: UO-31 renal
# TK-10 renal = system: TK-10 renal
# ACHN renal = system: ACHN renal
# CAKI-1 renal = system: CAKI-1 renal
# A498 renal = system: A498 renal
# CCRF-CEM leukemia = system: CCRF-CEM leukemia
# MOLT-4 leukemia = system: MOLT-4 leukemia
# SR leukemia = system: SR leukemia
# RPMI-8226 leukemia = system: RPMI-8226 leukemia
# OVCAR-8 ovarian = system: OVCAR-8 ovarian
# OVCAR-4 ovarian = system: OVCAR-4 ovarian
# SK-OV-3 ovarian = system: SK-OV-3 ovarian
# OVCAR-3 ovarian = system: OVCAR-3 ovarian
# HS 578T breast = system: HS 578T breast
# NCI/ADR-RES ovarian = system: NCI/ADR-RES ovarian
# IGROV1 ovarian = system: IGROV1 ovarian
# OVCAR-5 ovarian = system: OVCAR-5 ovarian
Compound,growth (SK-MEL-2 melanoma),growth (EKVX NSCLC),growth (SN12C renal),growth (UO-31 renal),growth (TK-10 renal),growth (ACHN renal),growth (CAKI-1 renal),growth (A498 renal),growth (CCRF-CEM leukemia),growth (MOLT-4 leukemia),growth (SR leukemia),growth (RPMI-8226 leukemia),growth (OVCAR-8 ovarian),growth (OVCAR-4 ovarian),growth (SK-OV-3 ovarian),growth (OVCAR-3 ovarian),growth (HS 578T breast),growth (NCI/ADR-RES ovarian),growth (IGROV1 ovarian),growth (OVCAR-5 ovarian)
O=C1OC(Oc2ccc(Br)cc2)(c2ccccc2)c2ccccc21 (configuration not stated),74.2% (inactive) and 73.2% (inactive),96.4% (inactive) and 82.2% (inactive),87.8% (inactive) and 98.2% (inactive),72.4% (inactive) and 89.3% (inactive),89.4% (inactive) and 86.2% (inactive),83.6% (inactive) and 80.3% (inactive),17.9% (inactive) and 0.588% (active),80.1% (inactive) and 93.7% (inactive),70.1% (inactive) and 46.1% (inactive),77.4% (inactive),75.4% (inactive),85.8% (inactive),93.9% (inactive) and 93% (inactive),92.1% (inactive),96.1% (inactive) and 110% (inactive),87.4% (inactive) and 68.8% (inactive),97.6% (inactive) and 84.7% (inactive),90.8% (inactive) and 76.8% (inactive),,
Fc1ccccc1Nc1n[nH]c(=S)s1,116% (inactive),136% (inactive),99.9% (inactive),95.5% (inactive),115% (inactive),110% (inactive),113% (inactive),94.6% (inactive),-60% (active),114% (inactive),,110% (inactive),103% (inactive),122% (inactive),110% (inactive),107% (inactive),107% (inactive),115% (inactive),126% (inactive),
Clc1nc(Oc2ccccc2)nc(-c2cn(-c3ccccc3)c3ccccc23)n1,-49.5% (active),81.3% (inactive),85.9% (inactive),17% (inactive),114% (inactive),68.7% (inactive),13.4% (inactive),128% (inactive),27.2% (inactive),47% (inactive),-31.7% (active),49.1% (inactive),,98.8% (inactive),103% (inactive),7.87% (active),44.1% (inactive),84.9% (inactive),28.3% (inactive),101% (inactive)
Oc1c(CN2CCCCC2)ccc2cccnc12,96.9% (inactive) and 82.4% (inactive),71.3% (inactive),58.2% (inactive) and 59.2% (inactive),8.37% (active) and -0.287% (active),40.8% (inactive) and 48.7% (inactive),7.15% (active) and 9.28% (active),2.08% (active),61.4% (inactive) and 62.9% (inactive),16.6% (inactive),38.2% (inactive) and 36% (inactive),32.4% (inactive) and 33.2% (inactive),58.5% (inactive),33.1% (inactive) and 23.3% (inactive),29.3% (inactive),54.5% (inactive) and 50.8% (inactive),14.4% (inactive) and 52.7% (inactive),89.5% (inactive) and 89.1% (inactive),7.05% (active) and 4.34% (active),46% (inactive) and 55.3% (inactive),
CO/N=C/C=C\C(=O)N/C=C/C[C@H]1/C=C/[C@H](O)/C=C\C=C\c2cccc(O)c2C(=O)O1,5.72% (active) and -20.7% (active),35.1% (inactive) and 47.9% (inactive),48.5% (inactive) and 40.9% (inactive),14.2% (inactive) and -7.71% (active),53.9% (inactive) and 52% (inactive),31.1% (inactive) and 22.4% (inactive),9.88% (active) and 2.94% (active),44.1% (inactive) and 10.3% (inactive),33% (inactive) and 32.7% (inactive),27.7% (inactive) and 14.6% (inactive),6.08% (active) and 20.5% (inactive),12.8% (inactive) and 11.6% (inactive),,,49.6% (inactive) and 35% (inactive),60.9% (inactive) and 36.3% (inactive),50.9% (inactive) and 57.1% (inactive),44.4% (inactive) and 32.6% (inactive),36.5% (inactive) and 40.3% (inactive),
NC(=S)N/N=C(\c1ccc(Br)cc1)C1CC1,92.8% (inactive),58% (inactive) and 68.4% (inactive),89.5% (inactive),61.4% (inactive) and 56.8% (inactive),119% (inactive),95.7% (inactive) and 93% (inactive),83.7% (inactive) and 81.4% (inactive),99.5% (inactive),52.5% (inactive) and 55.6% (inactive),38% (inactive) and 45.2% (inactive),87.6% (inactive),71.3% (inactive) and 60.9% (inactive),83% (inactive),74.4% (inactive),105% (inactive) and 97% (inactive),38.3% (inactive) and 37.1% (inactive),96.1% (inactive) and 98% (inactive),74.2% (inactive) and 57.5% (inactive),18.1% (inactive) and 42.3% (inactive),
Cc1ccc(-c2noc(CC(=O)c3ccc([N+](=O)[O-])cc3)n2)cc1,110% (inactive),95.9% (inactive),94.1% (inactive),89.6% (inactive),115% (inactive),103% (inactive),97.1% (inactive),86.7% (inactive),96.7% (inactive),90.5% (inactive),98.1% (inactive),116% (inactive),,102% (inactive),97.6% (inactive),102% (inactive),99.8% (inactive),,,97.5% (inactive)
CCCCCCCCCCCCOc1ccccc1C=O,112% (inactive),97% (inactive),93.7% (inactive),65.1% (inactive),118% (inactive),101% (inactive),84.9% (inactive),116% (inactive),79.9% (inactive),78.3% (inactive),84.9% (inactive),96.4% (inactive),,86.5% (inactive),95.7% (inactive),108% (inactive),97% (inactive),102% (inactive),112% (inactive),101% (inactive)
NCCSC(C[N+](=O)[O-])c1ccccc1Cl (configuration not stated),34.9% (inactive),100% (inactive),104% (inactive),63.3% (inactive),51.8% (inactive),107% (inactive),99.8% (inactive),36% (inactive),0.339% (active),-32.1% (active),,-22.6% (active),61% (inactive),102% (inactive),112% (inactive),-75.7% (active),-1.76% (active),106% (inactive),,99.5% (inactive)
CC(C)Oc1ccc2cc(-c3nn(CC4CCNCC4)c4ncnc(N)c34)ccc2c1,100% (inactive),97.4% (inactive) and 26.2% (inactive),79.7% (inactive),71.6% (inactive) and 36.9% (inactive),82.2% (inactive) and 14.6% (inactive),88.1% (inactive) and 14.1% (inactive),106% (inactive) and 31% (inactive),75% (inactive) and 16.7% (inactive),60.6% (inactive) and -23% (active),29% (inactive) and -23.8% (active),18.3% (inactive) and -42.2% (active),46.6% (inactive) and -53.2% (active),,100% (inactive) and 30.9% (inactive),75.8% (inactive) and 13.3% (inactive),92.2% (inactive) and 33.9% (inactive),75.7% (inactive) and -8.78% (active),,92.1% (inactive) and 42.4% (inactive),80.1% (inactive) and 40.2% (inactive)

# Reference: PubChem BioAssay (NCI)
